Laboratory results reported in PubChem BioAssay (NCATS).
Inconclusive results are not listed. Where a call stands in place of a potency, no number is given. Active and inactive are the calls of the source. Calls follow the shape of the dose curve; as a rule, active = well fitted curve in the direction sought with a large enough effect; inconclusive = small, poorly fitted or top-dose-only effect, or another doubt; inactive = no such curve, though single readings can be large; an effect the other way counts as inactive or inconclusive.

Key:
[1] = target: Voltage-gated inwardly rectifying potassium channel KCNH2 (Homo sapiens) (UniProt Q12809); experiment: qHTS Assay for Small Molecule Inhibitors of the Human hERG Channel Activity (AID 588834);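 also: top concentration of the series differs between compounds; lower thallium flux fluorescence means stronger hERG block; nearly all actives have a fitted effect of over 50% in size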
In short: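 hERG-BacMam U2OS, 2000 cells/well; 0.7X FluxOR loading 1 hr RT dark; cpd ~10 min 37 °C; stim buffer; FDSS fluorescence 2 min @ 1 s; AC50 Hill fit.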

[2] = target: Luciferin 4-monooxygenase (Photinus pyralis) (UniProt P08659); experiment: Biochemical firefly luciferase enzyme assay for NPC (AID 624030); also: nearly all actives have a fitted effect of over 70% in size; also: potency is read from the fitted curve at half-maximal effect
In short: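 Direct inhibition of firefly luciferase enzyme (10 nM final, 50 mM Tris Acetate) assessed by luminescence within 5 minutes. Percent activity scaled between DMSO and PTC124 positive control, with concentration-effect curves classified by fit quality and response.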

[3] = S16 Schwann cell viability assay (CellTiter-Glo assay) (AID 624031);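 also: native untransfected S16 rat Schwann cells; cellular ATP luminescence as a viability measure; series mostly up to about 58 µM; nearly all actives have a fitted effect of over 70% in size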
In short: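 Parental S16 cells, 24 h compound, 37 °C. ATP-luminescence viability; DMSO = 0% activity, empty wells as reference; curves classified by fit quality and efficacy.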

[4] = S16 Schwann cell PMP22 intronic element firefly luciferase assay (AID 624032); also: series mostly up to about 58 µM; nearly all actives have a fitted effect of over 30% in size
In short: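 Luciferase reporter of PMP22 intronic-element expression in stably transfected S16 rat Schwann cells, read by ONE-Glo luminescence after 24 h compound exposure at 37 C. Activity scaled between DMSO (0%) and positive-control PTC124; concentration-effect curves quality-classified.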

Sequence of Voltage-gated inwardly rectifying potassium channel KCNH2 (Homo sapiens) (Q12809 whole entry, looked up): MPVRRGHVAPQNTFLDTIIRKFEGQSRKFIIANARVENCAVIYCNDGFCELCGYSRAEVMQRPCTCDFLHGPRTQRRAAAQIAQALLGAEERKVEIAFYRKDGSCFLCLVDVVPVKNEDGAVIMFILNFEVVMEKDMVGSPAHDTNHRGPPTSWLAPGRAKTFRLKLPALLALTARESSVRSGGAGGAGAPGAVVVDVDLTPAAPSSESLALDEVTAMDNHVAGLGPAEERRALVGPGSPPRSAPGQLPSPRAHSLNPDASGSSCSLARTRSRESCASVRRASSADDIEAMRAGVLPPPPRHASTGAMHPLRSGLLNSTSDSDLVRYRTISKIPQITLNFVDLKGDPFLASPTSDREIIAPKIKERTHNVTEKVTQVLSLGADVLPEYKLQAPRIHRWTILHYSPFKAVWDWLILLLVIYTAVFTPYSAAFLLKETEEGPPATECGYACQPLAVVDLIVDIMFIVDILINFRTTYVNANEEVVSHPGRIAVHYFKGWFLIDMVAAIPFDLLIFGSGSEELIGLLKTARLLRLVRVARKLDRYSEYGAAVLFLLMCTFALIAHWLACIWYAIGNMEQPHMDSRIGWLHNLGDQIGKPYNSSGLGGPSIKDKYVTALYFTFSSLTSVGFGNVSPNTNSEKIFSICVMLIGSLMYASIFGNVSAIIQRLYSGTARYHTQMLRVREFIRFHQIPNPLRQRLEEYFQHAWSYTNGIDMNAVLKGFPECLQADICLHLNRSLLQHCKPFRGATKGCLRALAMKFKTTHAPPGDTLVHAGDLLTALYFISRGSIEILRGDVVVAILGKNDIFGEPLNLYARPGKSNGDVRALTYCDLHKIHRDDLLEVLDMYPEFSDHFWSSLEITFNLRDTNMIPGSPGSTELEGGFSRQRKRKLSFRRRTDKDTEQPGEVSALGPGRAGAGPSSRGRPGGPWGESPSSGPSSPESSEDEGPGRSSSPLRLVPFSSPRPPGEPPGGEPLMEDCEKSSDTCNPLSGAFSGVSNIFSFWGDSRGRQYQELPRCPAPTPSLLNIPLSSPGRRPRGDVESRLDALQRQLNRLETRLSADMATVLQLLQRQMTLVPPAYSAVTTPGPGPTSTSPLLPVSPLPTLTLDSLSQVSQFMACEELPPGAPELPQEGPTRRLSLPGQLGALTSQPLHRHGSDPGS
Sequence of Luciferin 4-monooxygenase (Photinus pyralis) (P08659 whole entry, looked up): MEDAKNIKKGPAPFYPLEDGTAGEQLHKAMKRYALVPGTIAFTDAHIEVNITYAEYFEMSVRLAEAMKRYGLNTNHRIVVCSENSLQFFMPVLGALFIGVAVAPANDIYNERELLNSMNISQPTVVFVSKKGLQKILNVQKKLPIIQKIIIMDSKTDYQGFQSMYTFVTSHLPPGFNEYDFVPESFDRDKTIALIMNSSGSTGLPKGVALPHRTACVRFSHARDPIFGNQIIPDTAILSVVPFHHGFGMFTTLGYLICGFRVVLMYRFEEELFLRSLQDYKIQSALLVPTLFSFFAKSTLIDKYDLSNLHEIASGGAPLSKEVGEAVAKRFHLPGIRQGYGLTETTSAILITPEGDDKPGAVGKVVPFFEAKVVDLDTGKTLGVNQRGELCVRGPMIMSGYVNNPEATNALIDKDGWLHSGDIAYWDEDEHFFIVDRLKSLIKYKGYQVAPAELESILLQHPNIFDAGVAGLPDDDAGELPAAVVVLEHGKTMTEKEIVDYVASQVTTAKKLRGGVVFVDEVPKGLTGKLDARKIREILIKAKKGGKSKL

Row | Structure (SMILES) | Potency [1] | Potency [2] | outcome [3] | Potency [4]
1 | CCOc1cc(NC(C)=O)ccc1C(=O)OC | inactive | inactive | inactive | inactive
2 | Cc1ccccc1N=Nc1ccc(N=Nc2c(O)ccc3ccccc23)c(C)c1 | inactive | inactive | inactive | 
3 | CCN(CC)S(=O)(=O)c1ccc(C(=O)O)cc1 | inactive | inactive | inactive | inactive
4 | COC(=O)c1cccnc1 | inactive | inactive |  | 
5 | C=CCSCC1Nc2cc(Cl)c(S(N)(=O)=O)cc2S(=O)(=O)N1 (stereo not given) | inactive | inactive |  | 
6 | O[C@@H]1CO[C@H]2[C@@H]1OC[C@@H]2O | inactive | inactive | inactive | inactive
7 | Cn1c(=O)c2c(ncn2CCO)n(C)c1=O | inactive | inactive | inactive | inactive
8 | O=C(Cn1ccnc1[N+](=O)[O-])NCCO | inactive | inactive | inactive | inactive
9 | CCOC(N)=O | inactive | inactive | inactive | inactive
10 | Cc1c(NC(C)C)c(=O)n(-c2ccccc2)n1C | inactive | inactive | inactive | inactive
11 | CC(O)CCCCn1c(=O)c2c(ncn2C)n(C)c1=O (stereo not given) | inactive | inactive | inactive | inactive
12 | Nc1ccncc1N | inactive | inactive | inactive | inactive
13 | CC(=O)Oc1cccc(C)c1 | inactive | inactive | inactive | inactive
14 | OCC(O)CS (stereo not given) | inactive | inactive | inactive | inactive
15 | C[C@@H](N)C(=O)O | inactive | inactive | inactive | inactive
16 | CC(C)CCCC(C)CCCC(C)CCCCC(C)CCCC(C)CCCC(C)C (stereo not given) | inactive | inactive | inactive | inactive
17 | CCc1nnc(NS(=O)(=O)c2ccc(N)cc2)s1 | inactive | inactive | inactive | inactive
18 | OCc1ccc(Cl)cc1Cl | inactive | inactive | inactive | inactive
19 | Cc1[nH]c(C)c(Cl)c(=O)c1Cl | inactive | inactive | inactive | inactive
20 | CC(C)c1cc2c(cc1S(=O)(=O)O)[C@@]1(C)CCC[C@@](C)(C(=O)O)[C@@H]1CC2 | inactive | inactive | inactive | inactive

Row | Structure (SMILES) | Potency [1] | Potency [2] | outcome [3] | Potency [4]
21 | O=c1[nH]c(=O)c2ccccc2o1 | inactive | inactive | inactive | inactive
22 | NC(=O)NS(=O)(=O)c1ccc(N)cc1 | inactive | inactive | inactive | inactive
23 | O=C(O)c1ccc[n+]([O-])c1 | inactive | inactive | inactive | inactive
24 | NC(=O)CC[C@@H](N)C(=O)O | inactive | inactive | inactive | inactive
25 | CC[N+](C)(CC)CCOC(=O)C1c2ccccc2Oc2ccccc21 | inactive | inactive | inactive | inactive
26 | O=C1CC[C@@H](C(=O)O)N1 | inactive | inactive | inactive | inactive
27 | CCCCC1(COC(=O)CCC(=O)O)C(=O)N(c2ccccc2)N(c2ccccc2)C1=O | inactive | inactive | inactive | inactive
28 | O=C(O)c1ccccc1OP(=O)(O)O | inactive | inactive | inactive | inactive
29 | CCCNC(C)(C)COC(=O)c1ccccc1 | inactive | inactive | inactive | inactive
30 | Nc1ccc(C(=O)Oc2ccccc2)c(O)c1 | inactive | 6.42 µM (active) | inactive | inactive
31 | CCN1CC(CCN2CCOCC2)C(c2ccccc2)(c2ccccc2)C1=O (stereo not given) | inactive | inactive | inactive | inactive
32 | CC(=O)OC[C@H]1O[C@@](COC(C)=O)(O[C@H]2O[C@H](COC(C)=O)[C@@H](OC(C)=O)[C@H](OC(C)=O)[C@H]2OC(C)=O)[C@@H](OC(C)=O)[C@@H]1OC(C)=O | inactive | inactive | inactive | inactive
33 | C[C@@H]1CCC[C@H](C)N1 | inactive | inactive | inactive | inactive
34 | CN(C(=O)c1c(O)c2ccccc2n(C)c1=O)c1ccccc1 | inactive | inactive | inactive | inactive
35 | CCN(CC)CCc1nc(-c2ccccc2)no1 | inactive | inactive | inactive | inactive
36 | COC(=O)c1ccccc1C(=O)c1ccc(OCCN2CCCCC2)cc1 | inactive | inactive | inactive | inactive
37 | Cc1onc(-c2ccccc2)c1-c1ccc(S(N)(=O)=O)cc1 | inactive | inactive | inactive | inactive
38 | CC(N)CCCC(C)(C)O (stereo not given) | inactive | inactive | inactive | inactive
39 | CC(CSC(=O)c1ccccc1)C(=O)N1C[C@@H](Sc2ccccc2)C[C@H]1C(=O)O (stereo not given in full) | inactive | inactive | inactive | inactive
40 | CNc1c2c(nn1C)CCCC2 | inactive | inactive | inactive | inactive
